Common to all, as to assay: protein-binding microarray (PBM); PBM: ~300 nM protein, 6 mM HEPES pH 7.8, 80 mM KCl, 0.5 mM EDTA, 0.5 mM EGTA, 6% glycerol, 35 ng/ul poly-dIdC, 1% milk, 1 h, room temperature; Ap Aiptasia and Nv Nematostella (sea anemones) / Co Capsaspora / Aq Amphimedon (sponge) / Dm Drosophila / Hu human; RHD is the Rel homology domain; high values mean tight binding
Holding throughout (conditions): dsDNA, one strand shown

Assay [1] addresses T1, GST-Ap-NF-kB RHD (Exaiptasia pallida (Aiptasia), UniProt A0A913YAJ5 2-422).
T1 sequence: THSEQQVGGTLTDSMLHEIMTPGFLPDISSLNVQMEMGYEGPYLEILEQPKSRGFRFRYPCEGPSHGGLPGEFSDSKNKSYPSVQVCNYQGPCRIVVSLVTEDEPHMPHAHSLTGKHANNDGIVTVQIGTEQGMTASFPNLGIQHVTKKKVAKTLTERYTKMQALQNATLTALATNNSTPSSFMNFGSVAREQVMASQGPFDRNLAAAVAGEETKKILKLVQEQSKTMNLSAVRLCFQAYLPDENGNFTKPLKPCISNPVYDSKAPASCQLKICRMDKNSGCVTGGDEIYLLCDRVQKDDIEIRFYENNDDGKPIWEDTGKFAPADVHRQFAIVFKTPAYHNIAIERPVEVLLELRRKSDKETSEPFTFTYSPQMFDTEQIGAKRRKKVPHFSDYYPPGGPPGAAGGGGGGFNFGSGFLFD

Assay [2] deals with T2, GST-Nv-NF-kB (Cys allele) (Nematostella vectensis, UniProt E5G601 2-411).
T2 sequence: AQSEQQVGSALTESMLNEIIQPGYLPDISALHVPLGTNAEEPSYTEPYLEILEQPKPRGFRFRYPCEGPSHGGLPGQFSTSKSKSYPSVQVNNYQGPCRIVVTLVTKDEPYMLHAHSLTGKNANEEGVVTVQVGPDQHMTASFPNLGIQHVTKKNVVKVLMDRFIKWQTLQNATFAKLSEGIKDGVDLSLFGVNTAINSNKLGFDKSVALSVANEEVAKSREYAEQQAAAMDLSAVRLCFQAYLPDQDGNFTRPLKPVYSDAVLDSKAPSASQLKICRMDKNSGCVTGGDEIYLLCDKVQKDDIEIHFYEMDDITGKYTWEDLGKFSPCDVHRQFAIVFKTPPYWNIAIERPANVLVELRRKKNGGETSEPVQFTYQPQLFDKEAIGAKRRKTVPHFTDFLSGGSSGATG

Assay [3] deals with T3, GST-Nv-NF-kB (Ser allele) (Nematostella vectensis, UniProt A7UNT2 2-411).
T3 sequence: T2 sequence with Q21R, C66S, S207N, E215Q, V217A, E225K, A268E, D399E

Assay [4] has as its target T4, GST-Co-NF-kB (Capsaspora owczarzaki, UniProt F1ARL5 200-546).
T4 sequence: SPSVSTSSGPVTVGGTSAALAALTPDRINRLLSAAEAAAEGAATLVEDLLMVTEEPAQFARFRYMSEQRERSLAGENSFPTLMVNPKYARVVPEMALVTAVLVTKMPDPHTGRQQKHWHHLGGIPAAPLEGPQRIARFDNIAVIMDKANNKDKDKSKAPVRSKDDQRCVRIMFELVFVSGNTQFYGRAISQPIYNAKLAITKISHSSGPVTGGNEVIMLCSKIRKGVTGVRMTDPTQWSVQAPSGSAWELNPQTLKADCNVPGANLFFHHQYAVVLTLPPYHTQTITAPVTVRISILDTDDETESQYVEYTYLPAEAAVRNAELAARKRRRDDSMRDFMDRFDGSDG

The target in assay [5] is T5, GST-Dm-Relish (Drosophila melanogaster, UniProt Q94527 99-473).
T5 sequence: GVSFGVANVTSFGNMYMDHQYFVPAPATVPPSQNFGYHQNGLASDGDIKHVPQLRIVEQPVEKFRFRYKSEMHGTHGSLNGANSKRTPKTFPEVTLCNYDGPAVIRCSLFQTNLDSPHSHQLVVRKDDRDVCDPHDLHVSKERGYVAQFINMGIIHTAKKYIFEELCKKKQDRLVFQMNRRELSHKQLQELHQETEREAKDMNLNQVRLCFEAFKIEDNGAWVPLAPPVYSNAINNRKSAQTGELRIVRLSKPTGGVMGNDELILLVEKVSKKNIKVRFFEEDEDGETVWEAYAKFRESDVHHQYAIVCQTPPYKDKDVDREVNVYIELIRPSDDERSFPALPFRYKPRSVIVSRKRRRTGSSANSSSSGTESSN

In assay [6] the target is T6, GST-Aq-NF-kB (Amphimedon queenslandica, UniProt A9Y5G7 2-389).
T6 sequence: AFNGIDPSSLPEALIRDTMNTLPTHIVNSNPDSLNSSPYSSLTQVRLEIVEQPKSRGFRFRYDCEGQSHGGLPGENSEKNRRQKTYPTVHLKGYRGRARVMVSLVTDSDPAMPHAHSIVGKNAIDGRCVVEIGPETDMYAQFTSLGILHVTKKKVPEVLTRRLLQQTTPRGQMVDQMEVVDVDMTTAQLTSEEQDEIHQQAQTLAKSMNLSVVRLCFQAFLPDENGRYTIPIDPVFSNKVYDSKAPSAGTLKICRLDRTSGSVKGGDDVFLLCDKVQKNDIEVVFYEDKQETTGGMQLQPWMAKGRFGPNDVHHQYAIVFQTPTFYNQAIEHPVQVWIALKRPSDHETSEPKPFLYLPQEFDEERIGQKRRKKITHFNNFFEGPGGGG

In assay [7] the target is GST-Hu-p50 (Homo sapiens, UniProt P19838 7-356).

Where a chain is given by its changes, count along the chain named.

GST-Hu-p50, sequence (P19838 7-356): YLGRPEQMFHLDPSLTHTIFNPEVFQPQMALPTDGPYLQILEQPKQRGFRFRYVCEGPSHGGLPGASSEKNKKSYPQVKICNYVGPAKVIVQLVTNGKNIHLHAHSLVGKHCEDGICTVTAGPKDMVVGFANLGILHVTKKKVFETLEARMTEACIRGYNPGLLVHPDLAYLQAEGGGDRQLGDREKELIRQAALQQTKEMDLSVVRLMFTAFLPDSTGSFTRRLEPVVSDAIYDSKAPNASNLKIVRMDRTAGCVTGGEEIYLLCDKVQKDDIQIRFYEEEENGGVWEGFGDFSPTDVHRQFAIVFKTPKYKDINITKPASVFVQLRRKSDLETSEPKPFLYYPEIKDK

With “CCGATTAACATCAAATTCCCCCATGATGTTAATCGGGTCTTGATTCGCTTGACGCTGCTG”, the binding signal in assay [1] was 8.6 z-score; in assay [2], 8.92 z-score; in assay [3], 9.99 z-score; in assay [4] it was 9.97 z-score; in assay [5], 7.71 z-score; in assay [6] it was 6.9 z-score. Further, in assay [7], the binding signal came out at 7.09 z-score.

Take “CCGATTAACATCAGGGGGGAATATGATGTTAATCGGGTCTTGATTCGCTTGACGCTGCTG”: the binding signal is 7.1 z-score in assay [1]; 6.54 z-score in assay [2]; 7.41 z-score in assay [3]; 10.2 z-score in assay [4]; 5.21 z-score in assay [5]; 6.44 z-score in assay [6]. Further, in assay [7], the binding signal is 6.79 z-score.

For the sequence “CCGATTAACATCAGGAAACTCCCTGATGTTAATCGGGTCTTGATTCGCTTGACGCTGCTG”, the binding signal in assay [1] stood at 5.65 z-score; in assay [2] it was 7.91 z-score; in assay [3], 4.86 z-score; in assay [4], 1.88 z-score; in assay [5], 5.39 z-score; in assay [6] it was 9.07 z-score. In assay [7], this sequence showed a binding signal of 5.86 z-score.

In the case of “CCGATTAACATCAGGGGAAACCCTGATGTTAATCGGGTCTTGATTCGCTTGACGCTGCTG”, the binding signal was 10.2 z-score in assay [1]; 11.4 z-score in assay [2]; 10.8 z-score in assay [3]; 7.22 z-score in assay [4]; 10 z-score in assay [5]; 9.57 z-score in assay [6]. This sequence also came in with a binding signal in assay [7] of 7.44 z-score.

Consider “CCGATTAACATCAGACTTTCCCATGATGTTAATCGGGTCTTGATTCGCTTGACGCTGCTG”, for which the binding signal stood at 3 z-score in assay [1]; 4.28 z-score in assay [2]; 3.69 z-score in assay [3]; 2.74 z-score in assay [4]; 1.53 z-score in assay [5]; 4.28 z-score in assay [6]. The binding signal in assay [7] came to 3.45 z-score.

Turning to “CCGATTAACATCAATTCCCCTGATGATGTTAATCGGGTCTTGATTCGCTTGACGCTGCTG”, the binding signal in assay [1] amounted to 6.84 z-score; in assay [2], 7.45 z-score; in assay [3], 9.02 z-score; in assay [4] it was 5.73 z-score; in assay [5] it was 3.81 z-score; in assay [6], 4.89 z-score. For the same sequence, in assay [7], the binding signal worked out at 5.75 z-score.

“CCGATTAACATCAAGGGGGAGATTGATGTTAATCGGGTCTTGATTCGCTTGACGCTGCTG”: the binding signal came out at 6.99 z-score in assay [1]; 6.09 z-score in assay [2]; 7.57 z-score in assay [3]; 7.21 z-score in assay [4]; 3.01 z-score in assay [5]; 5.27 z-score in assay [6]. In addition, the binding signal in assay [7] is 7.18 z-score.

As to “CCGATTAACATCAGAATTACCCCTGATGTTAATCGGGTCTTGATTCGCTTGACGCTGCTG”, the binding signal in assay [1] is 4.43 z-score; in assay [2] it was 5.36 z-score; in assay [3], 5.04 z-score; in assay [4], 5.87 z-score; in assay [5] it was 2.94 z-score; in assay [6] it was 5.49 z-score. Moreover, in assay [7], the binding signal was determined as 4.69 z-score.

In the case of “CCGATTAACATCAAGGGGAAGGGTGATGTTAATCGGGTCTTGATTCGCTTGACGCTGCTG”, the binding signal in assay [1] came to 4.52 z-score; in assay [2], 5.48 z-score; in assay [3], 5.81 z-score; in assay [4] it was 3.95 z-score; in assay [5], 2 z-score; in assay [6] it was 4.16 z-score. In assay [7], this sequence gave a binding signal of 4.32 z-score.

For the sequence “CCGATTAACATCAGGACAGCCCCTGATGTTAATCGGGTCTTGATTCGCTTGACGCTGCTG”, the binding signal turned out to be 3.75 z-score in assay [1]; 5.09 z-score in assay [2]; 2.05 z-score in assay [3]; 1.05 z-score in assay [4]; 2.67 z-score in assay [5]; 6.62 z-score in assay [6]. Also, in assay [7], the binding signal was 4.14 z-score.

For “CCGATTAACATCAATAAACCCCCTGATGTTAATCGGGTCTTGATTCGCTTGACGCTGCTG”, the binding signal turned out to be 7.76 z-score in assay [1]; 6.85 z-score in assay [2]; 7.79 z-score in assay [3]; 2.94 z-score in assay [4]; 9.45 z-score in assay [5]; 6.33 z-score in assay [6]. In assay [7], the binding signal came to 6.85 z-score.

For the origin of these results see publication PMC5700166.
